Source: the antibiotic and cytotoxicity screens of Wong et al. (2023)
In all, about 39,000 compounds went through this assay and about 3,300 (8.5%) were called active. Shown is part of a subset that was picked to be rich in actives.

Tested on: HepG2
Test: cytotoxicity call (relative viability < 0.9)
Conditions: 10 µM

| SMILES | cytotoxicity call |
| --- | --- |
| Nc1nc(Cl)nc2c1ncn2[C@@H]1O[C@H](CO)[C@@H](O)[C@H]1O | inactive |
| Cc1noc(C)c1S(=O)(=O)Nc1ccc2c(c1)C(=O)N([C@H](C)CO)C[C@H](C)[C@H](CN(C)C(=O)Nc1ccc(F)cc1)OCCCC[C@@H](C)O2 | inactive |
| CC1=C(CCC(=O)O)c2cc3[nH]c(cc4nc(cc5[nH]c(cc1n2)c(C)c5C(C)O)C(C)=C4C(C)O)c(C)c3CCC(=O)O (stereo not given) | active |
| C[C@@H]1CN([C@H](C)CO)C(=O)c2cccc(NC(=O)Nc3ccc(C(F)(F)F)cc3)c2O[C@@H]1CN(C)Cc1ccc(C(F)(F)F)cc1 | active |
| CCCN(C)C[C@H]1Oc2cc(C#Cc3ccccc3OC)ccc2S(=O)(=O)N([C@@H](C)CO)C[C@H]1C | inactive |
| C[C@H](CO)N1C[C@H](C)[C@H](CN(C)Cc2cccc(C(F)(F)F)c2)Oc2ncc(-c3cccc(F)c3)cc2C1=O | active |
| C[C@@H]1CN([C@H](C)CO)C(=O)c2cccc(NC(=O)c3ccc(-c4nccs4)cc3)c2O[C@H]1CN(C)Cc1ccc(C(F)(F)F)cc1 | inactive |
| C[C@H](CO)N1C[C@H](C)[C@H](CN(C)C(=O)Nc2cccc(C(F)(F)F)c2)OCc2ccccc2-c2ccccc2C1=O | inactive |
| C[C@@H]1CCCCO[C@H](CN(C)C(=O)Nc2ccc(C(F)(F)F)cc2)[C@H](C)CN([C@H](C)CO)C(=O)c2cc(NC(=O)Nc3ccc(C(F)(F)F)cc3)ccc2O1 | inactive |
| Cc1cccnc1[C@@H](NC(=O)C1CCN(Cc2ccc(Cl)c(Cl)c2)CC1)c1ccc(Cl)cc1 | active |
| Cc1ccc(-c2ccc3c(c2)O[C@H](CN(C)C(=O)Nc2ccc(C(F)(F)F)cc2)[C@H](C)CN([C@@H](C)CO)S3(=O)=O)cc1 | inactive |
| C[C@H](CO)N1C[C@H](C)[C@@H](CN(C)S(=O)(=O)c2ccc(Cl)cc2)Oc2ccc(NC(=O)C3CC3)cc2C1=O | inactive |
| C[C@H](CO)N1C[C@H](C)[C@@H](CN(C)C(=O)Cc2ccccc2)OCCCC[C@H](C)Oc2ccc(NS(=O)(=O)c3ccc(F)cc3)cc2C1=O | inactive |
| COc1ccccc1S(=O)(=O)N(C)C[C@H]1Oc2cc(Br)ccc2S(=O)(=O)N([C@H](C)CO)C[C@H]1C | inactive |
| COc1ccc(S(=O)(=O)Nc2ccc3c(c2)C(=O)N([C@@H](C)CO)C[C@H](C)[C@@H](CN(C)S(=O)(=O)c2cn(C)cn2)O3)cc1 | inactive |
| C[C@H]1CN([C@@H](C)CO)C(=O)c2cc(NC(=O)Nc3cccc4ccccc34)ccc2O[C@H]1CN(C)C(=O)Nc1cccc2ccccc12 | inactive |
| C[C@H](CO)N1C[C@H](C)[C@H](CN(C)Cc2ccc(C(=O)O)cc2)OCCCC[C@H](C)Oc2ccc(NC(=O)c3ccccc3)cc2C1=O | inactive |
| C[C@H]1CN([C@@H](C)CO)C(=O)Cc2cc(NC(=O)Nc3ccc4c(c3)OCO4)ccc2O[C@H]1CN(C)Cc1ccc(-c2ccccc2)cc1 | inactive |
| C[C@@H]1CN([C@@H](C)CO)C(=O)Cc2cc(NS(=O)(=O)c3ccc(Cl)cc3)ccc2O[C@@H]1CN(C)Cc1ccc(Oc2ccccc2)cc1 | active |
| CC(C)NC(=O)Nc1cccc2c1O[C@@H](CN(C)Cc1ccc(Oc3ccccc3)cc1)[C@@H](C)CN([C@@H](C)CO)C2=O | inactive |
| C[C@@H]1CN([C@@H](C)CO)C(=O)c2cc(NC(=O)Cc3ccccc3)ccc2O[C@@H](C)CCCCO[C@@H]1CN(C)S(=O)(=O)c1cccs1 | inactive |

| SMILES | cytotoxicity call |
| --- | --- |
| Cc1ccc(Oc2nnc(-c3cccs3)c3ccccc23)cc1 | inactive |
| O=C(N[C@@H]1C=C[C@H](CC(=O)N2CCOCC2)O[C@@H]1CO)c1ccc2c(c1)OCO2 | inactive |
| C[C@H](CO)N1C[C@H](C)[C@H](CN(C)C(=O)Nc2ccc(C(F)(F)F)cc2)OCCCC[C@H](C)Oc2ccc(NC(=O)Nc3cccc4ccccc34)cc2C1=O | inactive |
| COc1ccc(NC(=O)N(C)C[C@@H]2OCCCC[C@@H](C)Oc3ccc(NC(=O)NC(C)C)cc3C(=O)N([C@H](C)CO)C[C@H]2C)cc1 | inactive |
| C[C@H]1CN([C@@H](C)CO)C(=O)c2cc(NC(=O)Nc3ccc(F)cc3)ccc2O[C@H]1CN(C)Cc1ccc(C(=O)Nc2ccccc2N)cc1 | inactive |
| CO[C@H]1CN(C)C(=O)c2ccc(NC(=O)NC(C)C)cc2OC[C@@H](C)N(Cc2ccc(-c3ccccn3)cc2)C[C@H]1C | inactive |
| COc1ccc(S(=O)(=O)N(C)C[C@@H]2OCCCC[C@@H](C)Oc3ccc(NC(=O)Nc4c(C)noc4C)cc3C(=O)N([C@@H](C)CO)C[C@H]2C)cc1 | inactive |
| C[C@H](CO)N1C[C@H](C)[C@H](CN(C)C(=O)Nc2ccccc2C(F)(F)F)OCc2cn(nn2)CCCC1=O | inactive |
| COC(=O)c1cc(-c2ccccc2)c(=O)n2c1N(C)[C@@]1(COCc3ccc(OC)cc3)Oc3ccccc3[C@@H]2[C@H]1CO[Si](C)(C)C(C)(C)C | inactive |
| Cc1nc(N)c(C(=O)O)nc1C | inactive |
| Cc1cc(C(=O)Nc2cccc3c2O[C@@H](CN(C)S(=O)(=O)c2ccc(F)cc2)[C@@H](C)CN([C@H](C)CO)C3=O)n(C)n1 | inactive |
| Cl.OC(c1cc(C(F)(F)F)nc2c(C(F)(F)F)cccc12)C1CCCCN1 (stereo not given) | active |
| C[C@@H]1CCCCO[C@H](CN(C)Cc2ccc(Cl)c(Cl)c2)[C@H](C)CN([C@@H](C)CO)C(=O)c2cc(NS(=O)(=O)c3ccc(Cl)cc3)ccc2O1 | active |
| C[C@H]1CN([C@@H](C)CO)C(=O)CCCn2nncc2CO[C@H]1CN(C)S(=O)(=O)c1ccc(-n2cccn2)cc1 | inactive |
| Cc1noc(C)c1NC(=O)Nc1ccc2c(c1)C(=O)N([C@H](C)CO)C[C@H](C)[C@H](CN(C)Cc1ccc(-c3ccccc3)cc1)O2 | inactive |
| COc1ccc(NC(=O)Nc2ccc3c(c2)C(=O)N([C@H](C)CO)C[C@H](C)[C@H](CN(C)S(=O)(=O)c2c(C)noc2C)OCCCC[C@H](C)O3)cc1 | inactive |
| C[C@H]1CN([C@@H](C)CO)C(=O)c2cc(-c3ccc(F)cc3)cnc2O[C@H]1CN(C)C(=O)Cc1ccccn1 | inactive |
| Cc1c(N)nc([C@H](CC(N)=O)NC[C@H](N)C(N)=O)nc1C(=O)N[C@H](C(=O)N[C@H](C)[C@@H](O)[C@H](C)C(=O)N[C@H](C(=O)NCCc1nc(-c2nc(C(=O)NCCCNCCCCN)cs2)cs1)[C@@H](C)O)[C@@H](O[C@@H]1O[C@@H](CO)[C@@H](O)[C@H](O)[C@@H]1O[C@@H]1O[C@H](CO)[C@@H](O)[C@H](OC(N)=O)[C@@H]1O)c1c[nH]cn1 | inactive |
| C[C@H]1CN([C@@H](C)CO)C(=O)Cc2cc(NC(=O)NC3CCCCC3)ccc2O[C@H]1CN(C)Cc1ccc(C(=O)Nc2ccccc2N)cc1 | active |
| COc1ccc(CN(C)C[C@H]2Oc3c(NC(=O)CCCCCC(=O)Nc4ccccc4N)cccc3C(=O)N([C@@H](C)CO)C[C@@H]2C)cc1 | active |
| Cc1cc(C)c2[nH]c3ccccc3c2n1 | active |

| SMILES | cytotoxicity call |
| --- | --- |
| COc1ccc(NC(=O)N2C[C@@H](O)COC[C@H]3O[C@H](CC(=O)NC4Cc5ccccc5C4)CC[C@@H]32)cc1 | inactive |
| C[C@@H]1CN([C@H](C)CO)C(=O)c2cc(NC(=O)Nc3ccc4c(c3)OCO4)ccc2O[C@@H](C)CCCCO[C@@H]1CN(C)CC1CCCCC1 | inactive |
| C[C@@H]1CCCCO[C@@H](CN(C)CC2CCCCC2)[C@@H](C)CN([C@@H](C)CO)C(=O)c2cc(NC(=O)Nc3ccccc3)ccc2O1 | active |
| CC(C)(C)[S@](=O)N1Cc2cc(C(=O)NCCN3CCCCC3)nc(-c3cccc(-c4ccc(C#N)cc4)c3)c2[C@@H]1CCO | inactive |
| N[C@@H](C(=O)O)c1ccc(O)cc1 | inactive |
| C[C@H](CO)N1C[C@H](C)[C@@H](CN(C)C(=O)Nc2ccccc2)Oc2cc(Br)ccc2S1(=O)=O | inactive |
| C[C@H](CO)N1C[C@H](C)[C@@H](CN(C)Cc2ccccc2)Oc2ccc(NC(=O)CCCN(C)C)cc2CC1=O | inactive |
| COc1ccc(NC(=O)Nc2ccc3c(c2)C(=O)N([C@H](C)CO)C[C@H](C)[C@@H](CN(C)CC2CCCCC2)OCCCC[C@@H](C)O3)cc1 | inactive |
| C[C@@H]1CN([C@@H](C)CO)C(=O)CCCn2nncc2CO[C@@H]1CN(C)C(=O)Nc1ccc2c(c1)OCO2 | inactive |
| COc1ccccc1C#Cc1ccc2c(c1)O[C@@H](CN(C)Cc1ccncc1)[C@@H](C)CN([C@H](C)CO)S2(=O)=O | inactive |
| Cn1c(=O)cc(N2CCC[C@@H](N)C2)n(Cc2cc(F)ccc2C#N)c1=O | inactive |
| O=C(N[C@H]1CC=CC[C@H](CC(=O)N(CCO)Cc2ccccc2)C(=O)N[C@@H](Cc2ccccc2)COC1=O)OCC1c2ccccc2-c2ccccc21 | active |
| C[C@@H]1CCCCO[C@@H](CN(C)CC2CC2)[C@H](C)CN([C@@H](C)CO)C(=O)c2cc(NC(=O)Nc3ccc(C(F)(F)F)cc3)ccc2O1 | inactive |
| C[C@H](N[C@@H](CCc1ccccc1)C(=O)O)C(=O)N1CCC[C@H]1C(=O)O | inactive |
| CC1(C)SC2C(NC(=O)Cc3ccccc3)C(=O)N2C1C(=O)[O-].[K+] (stereo not given) | inactive |
| CC(C)C#Cc1cnc2c(c1)C(=O)N([C@@H](C)CO)C[C@@H](C)[C@@H](CN(C)C(=O)c1ccc3c(c1)OCO3)O2 | inactive |
| C[C@@H]1CN([C@@H](C)CO)C(=O)c2cc(NS(C)(=O)=O)ccc2O[C@@H]1CN(C)C(=O)Nc1ccc(C(F)(F)F)cc1 | active |
| COc1cc(Nc2ncc(F)c(Nc3ccc4c(n3)N(COP(=O)(O)O)C(=O)C(C)(C)O4)n2)cc(OC)c1OC | active |
| C[C@H](CO)N1C[C@H](C)[C@@H](CN(C)Cc2ccc(C(=O)O)cc2)Oc2c(NC(=O)c3cnccn3)cccc2C1=O | inactive |
| O=C(Nc1cc(Cl)ccc1Cl)c1cc(Br)ccc1NS(=O)(=O)c1ccc(Cl)c([N+](=O)[O-])c1 | active |
